Bioassay records from PubChem.
APE1 inh – inhibitors of human APE1 endonuclease; P27695; recombinant APE1, TAMRA/BHQ-2 abasic DNA cleavage fluorescence; Potency, µM (titrated, usually from 65.8 µM), for inactives: top-dose activity change, negative = inhibition, usual class: inhibitors; hit rate 0.35% among 350,000; AID 2517;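 also: potency is read from the fitted curve at half-maximal effect; plate controls were vehicle for no effect and reference inhibitor for full effect; nearly all actives have a fitted effect of over 55% in size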
Target sequence (P27695 whole entry, looked up): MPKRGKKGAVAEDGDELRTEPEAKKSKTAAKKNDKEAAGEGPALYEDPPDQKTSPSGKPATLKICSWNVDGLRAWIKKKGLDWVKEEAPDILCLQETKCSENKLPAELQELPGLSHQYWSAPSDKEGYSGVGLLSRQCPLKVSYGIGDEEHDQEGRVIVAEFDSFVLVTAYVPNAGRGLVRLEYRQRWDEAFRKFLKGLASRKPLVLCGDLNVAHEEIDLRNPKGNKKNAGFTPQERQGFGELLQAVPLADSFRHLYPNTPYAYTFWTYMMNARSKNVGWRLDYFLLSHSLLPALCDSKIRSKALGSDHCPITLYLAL
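Step 1: APE1 (0.75 nM) with compound, 15 min RT. Step 2: add 50 nM fluorophore/quencher THF duplex. Step 3: three fluorescence reads 60 s apart (525/598 nm); read 3 minus read 1 = reaction progress.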
RECQ1 helicase – RECQ1 (human) helicase inhibition. P46063. RECQ1 DNA unwinding, red fluorescence kinetic read. Potency, µM (titrated, usually from 57.3 µM), for the others: top-dose activity, negative = inhibition, actives largely listed as inhibitors. hit rate 0.54% among 240,000;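 also: potency is read from the fitted curve at half-maximal effect; plate controls were vehicle for no effect and no enzyme for full effect; nearly all actives have a fitted effect of over 30% in size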
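50 nM RECQ1T1 preincubated 15 min with compound in Tris pH 8.0 buffer with MgCl2, DTT, Tween-20 and 2.5 ug/ml poly(dI-dC); started with 200 nM TAMRA/BHQ-2 forked duplex and 2 mM ATP. Unwinding read as fluorescence (525/598 nm), two reads 2 h apart.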
GCN5L2 inh – blocks human GCN5L2 histone acetyltransferase | Q92830 | GCN5L2 HAT assay, ThioGlo1 CoA-SH fluorescence | Potency, µM (top dose mostly 58.9 µM), for the others: at the top dose activity change, negative = inhibition, actives largely listed as inhibitors | hit rate 0.21% among 390,000 | AID 504327; also: potency is read from the fitted curve at half-maximal effect
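ThioGlo1-coupled HAT assay: 20nM GCN5L2, 70uM acetyl-CoA, 75uM H3(1-25) peptide, pH 7.5. Fluorescence read at 340/540nm at start and after 20 min at room temperature.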
BLM helicase inh – Bloom syndrome helicase (human) inhibition; P54132; recombinant BLM DNA unwinding, fluorescence dequenching; Potency, µM (titrated, usually from 56.1 µM), for the others: at the top dose activity change, negative = inhibition, most hits filed as inhibitors; hit rate 0.2% among 350,000; AID 2528;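 also: potency is read from the fitted curve at half-maximal effect; plate controls were vehicle for no effect and no enzyme for full effect; nearly all actives have a fitted effect of over 35% in size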
PI5P4Ka inh – blocks human PI5P4K alpha kinase activity; P48426; PI5P4Kalpha enzyme, ADP-Glo luminescence, 60 min; active compounds read low; max response, %; hit rate 1.2% among 330,000; active = max response of -50% or lower; inconclusive = between -30% and -50%; inactive = -30% or higher; also: value at the top dose of about 77 µM
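Human PI5P4Kalpha with substrate in 0.038 M HEPES pH 7.4, 0.28 mM EGTA, 0.1% CHAPS, 5% DMSO; reaction started with 5 microM ATP (final), 60 min at room temperature. ADP formed read by ADP-Glo luminescence.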
FEN1 inhibitor – inhibitors of human flap endonuclease 1. Potency, µM (doses to about 114 µM), inactives show top-dose activity change, negative = inhibition, usual class: inhibitors. hit rate 0.35% among 390,000. P39748. Recombinant FEN1 flap cleavage, fluorescence, 15 min; also: potency is read from the fitted curve at half-maximal effect; nearly all actives have a fitted effect of over 65% in size
Target sequence (P39748 whole entry, looked up): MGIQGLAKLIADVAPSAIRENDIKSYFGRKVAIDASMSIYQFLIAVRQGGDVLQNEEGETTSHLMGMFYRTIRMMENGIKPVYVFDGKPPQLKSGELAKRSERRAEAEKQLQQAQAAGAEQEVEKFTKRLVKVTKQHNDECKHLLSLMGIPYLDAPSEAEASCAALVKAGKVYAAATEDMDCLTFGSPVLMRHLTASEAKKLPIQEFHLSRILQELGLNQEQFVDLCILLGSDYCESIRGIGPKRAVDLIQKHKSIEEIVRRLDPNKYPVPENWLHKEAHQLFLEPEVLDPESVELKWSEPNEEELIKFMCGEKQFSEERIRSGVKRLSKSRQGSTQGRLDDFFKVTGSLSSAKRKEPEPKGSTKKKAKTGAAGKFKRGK
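With each library titrated from low to high concentration, compounds met 10 nM FEN1 for 15 min at room temperature before 50 nM substrate was added; readings at 0 and 15 min fed four-parameter Hill curve fits.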
* hit, by the source's call; i = inactive; ? = inconclusive; / = not tested or not shown; ! = repeats disagree; [ ] = remark or other dose. An excerpt weighted towards active compounds, which were near 1.5% of everything screened. Unless noted, calls follow the shape of the dose curve; as a rule, active = well fitted curve in the direction sought with a large enough effect; inconclusive = small, poorly fitted or top-dose-only effect, or another doubt; inactive = no such curve, though single readings can be large; an effect the other way counts as inactive or inconclusive. Unless noted, % is scaled to controls: 0 for no effect and ±100 for the full control effect.

SMILES	APE1 inh	RECQ1 helicase	GCN5L2 inh	BLM helicase inh	PI5P4Ka inh	FEN1 inhibitor
COc1cc(O)c(C=NN2C(=O)CSC2=S)c(OC)c1	/	/	/	/	-75.5*	/
O=S1(=O)CC(N2CCSCC2)CN1Cc1cn(Cc2ccc(Cl)cc2)nn1 (stereo not drawn)	/	/	/	/	-2.5	/
CCOC(=O)c1c(N)sc(=S)c2c1CCC2	35.5µM*	?	-4.3%	-26.9%	?	-19.1%
Cc1ccc(SCc2c(C(=O)N/N=C/c3ccc(C)o3)nnn2-c2nonc2N)cc1	/	/	/	/	-54.8*	/
O=[N+]([O-])c1ccc(/C=N/NC(=S)Nc2ccccc2F)o1	2.8%	-0.9%	-1.8%	2.8%	-60.8*	-2.9%
Cc1ccc(C(=O)CC2(O)C(=O)Nc3ccccc32)s1 (stereo not drawn)	3.9%	-6.1%	-7.8%	-1.4%	-54.5*	-3.1%
O=C(N/N=C/c1c[nH]c2ccccc12)c1cc(Cl)ccc1O	-6.8%	/	-14.7%	-3.8%	-54.5*	0.8%
Cc1ccc(NC(=O)COC(=O)c2ccc(Br)o2)cc1S(=O)(=O)N1CCCCC1	7.2%	/	-7.0%	/	-7.9	-6.3%
CN1CCN(c2cc(N3CCN(C(=O)c4ccco4)CC3)c3c4c(onc24)-c2ccccc2C3=O)CC1	16.6%	/	-2.8%	-17.6%	-17.0	?
CC(=O)Oc1cccc2c1C(=O)c1c(OC(C)=O)cc(C(=O)O)cc1C2=O	5.5%	-3.1%	-1.4%	-2.2%	-76.3*	146.6%
COc1ccc(/C=N/N=C2/NC(=O)C(CC(=O)O)S2)cc1OCc1ccc(Cl)cc1Cl (stereo not drawn)	?	0.9%	-22.0%	-7.8%	-56.1*	-17.8%
Cc1c2cc[n+](CCN3CCCCC3)cc2c(C)c2c1[nH]c1ccc(O)cc12	/	/	/	/	?	12.6µM*
CCOC(=O)c1ncc2[nH]c3cccc(OC(C)C)c3c2c1C	-4.8%	i	3.5%	-10.4%	/	/
O=C(COc1ccccc1C(=O)Nc1ccccc1)Nc1ccccc1F	/	/	/	/	/	2.5%
O=C(N/N=C/c1ccc([N+](=O)[O-])o1)c1cc2c(ccc3ccccc32)o1	17.6%	-1.6%	-14.6%	7.94µM*	-23.5	?
OCC1OC(O)C(O)C(O)C1O (stereo not drawn)	/	-1.4%	?	-12.0%	/	/
S=C(Nc1ccc(Cl)cc1)Nc1cccc2cnccc12	6.0%	-6.9%	-4.2%	-16.8%	-19.7	5.5%
CC1(C)O[C@@H]2C[C@H]3[C@@H]4CCC5=CC(=O)C=C[C@]5(C)[C@H]4C(O)C[C@]3(C)[C@]2(C(=O)CO)O1 (stereo partly drawn)	/	/	-15.8%	-11.2%	/	/
O=C1COCCN1	-5.0%	-0.2%	/	4.5%	/	-2.7%
c1ccc(-c2ccc(OCCN3CCCC3)cc2)cc1	10.5%	-16.9%	-0.5%	-9.6%	/	/
Cc1cnc(C(=O)OCC(=O)c2csc(N3CCCCC3)n2)cn1	-3.0%	-6.6%	-17.9%	?	-60.1*	-5.5%
COc1ccc(NC(=O)COC(=O)c2cc3c(s2)CCC3)cc1	5.32µM*	/	-20.2%	/	?	9.1%
CC1(C)CCC(=O)c2ccccc21	/	/	/	/	4.6	2.2%
CC(=O)NC(Cc1ccc(O)cc1)C(=O)NCC(N)C(=O)c1ccccc1 (stereo not drawn)	/	/	/	/	/	9.2%
CC(=O)Oc1ccc2c(c1)O/C(=C\c1ccncc1)C2=O	10.5%	?	-16.8%	-0.1%	-52.7*	-0.9%
SMILES	APE1 inh	RECQ1 helicase	GCN5L2 inh	BLM helicase inh	PI5P4Ka inh	FEN1 inhibitor
C=C(C)CN(CC)c1nc(N)c(C#N)c(CC#N)c1C#N	-3.1%	?	-4.4%	-17.1%	?	-2.1%
N#CC1=C2SCN(Cc3ccccc3)CN2C(=O)CC1c1ccccc1F (stereo not drawn)	-3.3%	-9.5%	-16.0%	-1.0%	-76.7*	?
CCN(CC)c1ccc(/C=C/C(=O)C2C(=O)C=C(C)OC2=O)cc1 (stereo not drawn)	?	15.8µM*	-8.2%	?	5.0	-11.0%
C#CCOCCOCCOCCNc1nc(N2CCN(C(=O)CCCCCCCCCCNC(=O)[C@@H](CCSC)n3cc(CCO)nn3)CC2)nc(N2CCN(C(=O)CCCCCCCCCCNC(=O)[C@H](CCCN=C(N)N)n3cc(C[C@@H](C)CC)nn3)CC2)n1	?	/	-6.1%	/	-79.4*	20µM*
CCOc1ccc(Nc2ccc(N)c(S(=O)(=O)O)c2)cc1	/	/	/	/	-59.8*	-29.5%
CC(NS(=O)(=O)c1ccccc1[N+](=O)[O-])c1ccccn1 (stereo not drawn)	/	/	/	/	/	-2.3%
N#Cc1ccc(NC(=O)COc2ccccc2C(=O)Nc2ccccc2)cc1	/	/	/	/	/	2.0%
COc1ccc(CC(=O)Nc2ccc(C(=O)NC(C)(C)C)cc2)cc1OC	1.3%	-11.2%	15.6%	-4.3%	0.6	19.3%
O=C(/N=C1\NC(=O)C(F)(C(F)(F)F)S1)NC1CCCCC1 (stereo not drawn)	-1.7%	0.9%	-7.9%	-5.5%	-61.1*	0.8%
CNc1nc(N/N=C/c2cc3c(cc2[N+](=O)[O-])OCO3)nc(Nc2ccccc2)n1	4.0%	-6.2%	-3.9%	-17.2%	-68.4*	-10.1%
CCOC(=O)c1sc(N2C(=O)C(O)=C(C(=O)c3ccco3)C2c2cccc([N+](=O)[O-])c2)nc1C (stereo not drawn)	21.2%	/	?	-18.1%	-67.6*	-3.2%
O=C(Nc1nnc(SCc2ccc(F)cc2)s1)C1CC(=O)N(c2ccc3c(c2)OCCO3)C1 (stereo not drawn)	4.8%	-26.3%	-8.2%	-4.2%	-19.6	-7.5%
Cn1c(=O)c(C(=O)COC(=O)c2cc(-c3ccco3)nc3ccccc23)c(N)n(Cc2ccccc2)c1=O	?	31.6µM*	?	?	/	/
C/C=C\C=C\C(=O)N1CC2(CC(c3cccc(NC(=O)COc4ccc(Cl)cc4)c3)=NO2)C[C@H]1C(N)=O (stereo partly drawn)	-1.9%	i	0.9%	-8.7%	-81.3*	-22.8%
CC(CSc1n[nH]c(=S)s1)c1ccccc1 (stereo not drawn)	/	/	/	/	-54.0*	3.2%
C=CCn1c(SC(C)C#N)nc2ccccc2c1=O (stereo not drawn)	/	/	/	/	/	15.3%
